This is part of a sample that, as a whole, favours compounds with a hit. Of some 83,000 tested, about 20% had one in any assay.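 Results are percent growth after 48 hours of single-concentration exposure. 100 means growth as in untreated cells, lower positive values show inhibition; negative values down to -100 show cell death.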 Calls of active or inactive are those of the source. Rule for the calls: active = growth percent below 10; inactive = the rest.
Tests used:
Assay in all cases: NCI-60 one-dose screen, 48 h (100 = growth as untreated, 0 = no growth, -100 = all killed)
Settings in all cases: 10 µM unless noted
[1] = system: NCI-H23 lung
[2] = system: NCI-H226 lung
[3] = system: NCI-H322M lung
[4] = system: HOP-62 NSCLC
[5] = system: NCI-H460 lung
[6] = system: HOP-92 NSCLC
[7] = system: NCI-H522 lung
[8] = system: A549/ATCC NSCLC
[9] = system: 786-0 renal
[10] = system: COLO 205 colon
[11] = system: DU-145 prostate
[12] = system: K-562 leukemia
[13] = system: MALME-3M melanoma
[14] = system: MDA-MB-231 breast
[15] = system: RXF 393 renal
[16] = system: SF-268 CNS
[17] = system: SF-295 CNS
[18] = system: SF-539 CNS
[19] = system: UACC-257 melanoma
[20] = system: M14 melanoma

Measured: growth

CCOC(=O)c1c(C(=O)c2cn(C)c3ccc(Br)cc23)c(-c2cn(C)c3ccc(Br)cc23)n(NC(=O)OC(C)(C)C)c1C
active: [6] 4.73% [100 µM]
inactive: [1] 86.5% [100 µM] | [2] 89.7% [100 µM] | [3] 89.5% [100 µM] | [4] 56.1% [100 µM] | [5] 80.5% [100 µM] | [7] 89.6% [100 µM] | [8] 74% [100 µM] | [9] 32% [100 µM] | [10] 98.5% [100 µM] | [11] 97.9% [100 µM] | [12] 89.1% [100 µM] | [13] 32.8% [100 µM] | [14] 51.2% [100 µM] | [15] 24.2% [100 µM] | [16] 82.4% [100 µM] | [17] 33% [100 µM] | [18] 48.3% [100 µM] | [19] 94.8% [100 µM] | [20] 82.7% [100 µM]

CC1CCc2c(C(=O)Nc3ncc(Cc4cccc([N+](=O)[O-])c4)s3)csc2C1 (stereo not given)
inactive: [1] 36.6% | [2] 54.1% | [3] 33.1% | [4] 26.8% | [5] 11.2% | [6] 58.9% | [8] 34.4% | [9] 30.1% | [10] 10.8% | [11] 18% | [12] 23.8% | [13] 51% | [14] 23.6% | [16] 43.9% | [17] 14.3% | [19] 52%
active: [7] 2.96% | [15] -24.1% | [18] -7.87% | [20] 6.98%

CC/C(=C(/c1ccc(Cl)cc1)c1ccc(OCCN2CCCCC2)cc1)c1ccc(OC)cc1
inactive: [1] 50.8% | [2] 81.3% | [3] 81% | [4] 86.8% | [5] 32% | [6] 57% | [7] 65.1% | [8] 56.1% | [9] 52% | [10] 40.4% | [11] 82.8% | [13] 75.4% | [14] 73.3% | [15] 47.9% | [16] 86.5% | [17] 55.1% | [18] 65.5% | [19] 54.2% | [20] 28.2%
active: [12] 2.95%

c1ccc([P+](c2ccccc2)(c2ccccc2)c2ccc3c4ccc([P+](c5ccccc5)(c5ccccc5)c5ccccc5)c5cccc(c6cccc2c63)c54)cc1
active: [1] 8.37% | [5] 4.26% | [6] 9.54% | [7] 6.86% | [10] 1.4% | [13] -13% | [14] 9.37% | [17] 3.75% | [18] -27.1%
inactive: [2] 15.7% | [3] 17.8% | [4] 14.1% | [8] 11% | [9] 40.7% | [11] 19.5% | [12] 11.8% | [15] 42.5% | [16] 24.4% | [19] 15.2% | [20] 15.4%

Cc1ccc(C[P+](c2ccccc2)(c2ccccc2)c2ccccc2)cc1
active: [1] -9.16% | [5] 3.04% | [6] -0.267% | [10] -15.5% | [11] 7.44% | [12] 2.1% | [17] 2.31% | [19] 3.36% | [20] 5.62%
inactive: [2] 16.1% | [3] 38.8% | [4] 13.5% | [7] 10.3% | [8] 26.9% | [9] 25.6% | [13] 10.1% | [14] 18.7% | [15] 16.6% | [16] 15.5% | [18] 16.3%

Cc1cc(=O)oc2cc(OCc3nn4c(Nc5nc6ccccc6s5)c(-c5ccccc5)nc4s3)ccc12
active: [12] -59.3%
inactive: [1] 83.3% | [2] 92.2% | [3] 90.7% | [4] 90.2% | [5] 83.8% | [6] 77.1% | [7] 76.6% | [8] 94.4% | [9] 103% | [10] 104% | [11] 97.7% | [13] 93.7% | [14] 83.1% | [15] 102% | [16] 86.1% | [17] 90.2% | [18] 96.1% | [19] 93.9% | [20] 100%

COc1cccc(/C=C2\COc3ccc(O)c(O)c3C2=O)c1
inactive: [1] 47% | [2] 79.1% | [3] 36.4% | [5] 28.7% | [8] 47.6% | [10] 43.3% | [12] 11.7% | [17] 79.1% | [19] 28.1% | [20] 26%
active: [4] 4.02% | [6] -12% | [7] -67% | [9] -38.1% | [11] 4.84% | [13] -26.3% | [14] 0.944% | [15] -18.7% | [16] 5.27% | [18] -54.7%

COCCOc1cc2ncnc(N3CCN(c4cc(S(C)(=O)=O)c(C)cc4Cl)CC3)c2cc1OCCOC
inactive: [1] 81.9% | [2] 81.4% | [3] 105% | [4] 100% | [5] 102% | [6] 53.3% | [7] 90.6% | [8] 90.6% | [9] 105% | [10] 97.1% | [11] 96.8% | [12] 88.9% | [13] 87% | [14] 96% | [15] 99.7% | [16] 91.8% | [17] 90.5% | [18] 92% | [19] 91.1% | [20] 111%

O=C1/C(=C/c2ccc([N+](=O)[O-])cc2)COc2ccc(O)cc21
inactive: [1] 96.6% | [2] 100% | [3] 91.9% | [4] 104% | [5] 97.9% | [6] 110% | [7] 62.2% | [8] 97.1% | [9] 81.9% | [10] 92.9% | [11] 92.6% | [12] 11.2% | [13] 96.1% | [14] 80.8% | [15] 98.9% | [16] 84% | [17] 98.6% | [18] 94.5% | [19] 106% | [20] 88.2%

COC(=O)Nc1nc2ccc(S(=O)c3ccccc3)cc2[nH]1 (stereo not given)
inactive: [1] 64.4% | [2] 92.9% | [3] 88% | [4] 99.4% | [5] 60.3% | [6] 75.5% | [7] 65.8% | [8] 57.7% | [9] 80.4% | [10] 67.5% | [11] 96.3% | [12] 29.9% | [13] 83.7% | [14] 68.4% | [15] 107% | [16] 84.8% | [17] 58.4% | [18] 73.6% | [19] 73.9% | [20] 44.5%

O=C(/C=C/c1ccccc1)Nc1ncc(Cc2ccccc2Cl)s1
active: [7] -11.2% | [10] 2.14% | [15] -7.17% | [17] -2.76% | [18] -16.3% | [20] 8.18%
inactive: [1] 51.8% | [2] 48.6% | [3] 33.8% | [4] 18.9% | [5] 14.1% | [6] 65.1% | [8] 30.8% | [9] 45.7% | [11] 26.9% | [12] 12.6% | [13] 53.8% | [14] 40.3% | [16] 71.6% | [19] 77.1%

N#Cc1c(-c2ccccc2)cc(-c2ccc(Nc3nc(Nc4ccc(Cl)cc4)nc(Nc4ccc(Cl)cc4)n3)cc2)nc1N
active: [2] -23.4% | [6] -72.5% | [10] -25.3% | [13] -68.1% | [14] -31.2% | [15] -44.5% | [18] -53.9% | [19] -12.1% | [20] 2%
inactive: [1] 39.2% | [3] 87% | [4] 99% | [5] 48.2% | [7] 80.7% | [8] 28.8% | [9] 46.7% | [11] 34% | [12] 32.6% | [16] 51.9% | [17] 75.5%

O=C(Nc1ccc(Oc2cccc(Cl)c2)c(Cl)c1)c1cccnc1
active: [15] -0.145% | [18] -8.37%
inactive: [1] 47.9% | [2] 54.3% | [3] 47.1% | [4] 38% | [5] 22.2% | [6] 61.3% | [7] 27.3% | [8] 36.8% | [9] 39.2% | [10] 15.4% | [11] 16.1% | [12] 11.1% | [13] 50.1% | [14] 59% | [16] 53.4% | [17] 41.4% | [19] 64.2% | [20] 21.8%

Cc1cccc(/C=C/c2c(C(=O)/C=C/c3ccccc3)c(C)nc3ccccc23)c1
inactive: [16] 37.7%
active: [1] -57.9% | [2] -16.5% | [3] 9.28% | [4] -48.1% | [5] -71.8% | [6] -1.2% | [7] -58.7% | [8] -34.8% | [9] -55.5% | [10] -61.8% | [11] -62% | [12] 3.77% | [13] -79.3% | [14] -14.1% | [15] -83% | [17] -18.8% | [18] -84.9% | [19] -31.1% | [20] -12.8%

CCC(C)(C)C(=O)O[C@H]1C[C@@H](C)C=C2C=C[C@H](C)[C@H](CC[C@@H]3CC(SCCN)CC(=O)O3)[C@H]21 (stereo not given in full)
inactive: [1] 98.2% | [2] 98.3% | [3] 97.4% | [4] 98.9% | [5] 107% | [6] 34.6% | [7] 65.4% | [8] 75.7% | [9] 102% | [10] 82.8% | [11] 98.7% | [12] 51.2% | [13] 86.2% | [14] 88.7% | [15] 86.8% | [16] 96.3% | [17] 106% | [18] 76.2% | [19] 78% | [20] 60.1%

From PubChem BioAssay (NCI)
